Reference: the supplement of paper PMC8728848
About 410 targets per protein were measured; listed, in parts, are those with the strongest signals and a random draw of the rest.

How the values were obtained:
Experiment in all cases: glycan array binding signal (z-score within array); higher = stronger binding
Details in all cases: glycan notation: IUPAC condensed, linker removed
[1] = target: Gal(b1-4)GlcNAc(b1-3)Gal(b1-4)GlcNAc(b1-3)Gal(b1-4)GlcNAc(b1-3)Gal(b1-4)GlcNAc(b1-2)[Gal(b1-4)GlcNAc(b1-3)Gal(b1-4)GlcNAc(b1-3)Gal(b1-4)GlcNAc(b1-3)Gal(b1-4)GlcNAc(b1-6)]Man(a1-6)[Gal(b1-4)GlcNAc(b1-3)Gal(b1-4)GlcNAc(b1-3)Gal(b1-4)GlcNAc(b1-3)Gal(b1-4)GlcNAc(b1-2)Man(a1-3)]Man(b1-4)GlcNAc(b1-4)[Fuc(a1-6)]GlcNAc
Procedure, shortened: (§1)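 Arrays were curated from the Consortium for Functional Glycomics database, 3228 in total, and kept only where the protein sequence was available. Binding is expressed as a within-array Z-score. This score was averaged across arrays of the same protein sequence at different concentrations or buffers and across linkers, and negative values can be read as non-binding.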

[2] = target: Gal(b1-4)GlcNAc(b1-3)Gal(b1-4)GlcNAc(b1-3)Gal(b1-4)GlcNAc(b1-3)Gal(b1-4)GlcNAc(b1-3)Gal(b1-4)GlcNAc(b1-2)Man(a1-3)[Gal(b1-4)GlcNAc(b1-3)Gal(b1-4)GlcNAc(b1-3)Gal(b1-4)GlcNAc(b1-3)Gal(b1-4)GlcNAc(b1-3)Gal(b1-4)GlcNAc(b1-2)Man(a1-6)]Man(b1-4)GlcNAc(b1-4)GlcNAc
Procedure, shortened: as §1

[3] = target: Gal(b1-4)GlcNAc(b1-3)Gal(b1-4)GlcNAc(b1-3)Gal(b1-4)GlcNAc(b1-3)Gal(b1-4)GlcNAc(b1-3)Gal(b1-4)GlcNAc(b1-2)Man(a1-3)[Gal(b1-4)GlcNAc(b1-3)Gal(b1-4)GlcNAc(b1-3)Gal(b1-4)GlcNAc(b1-3)Gal(b1-4)GlcNAc(b1-3)Gal(b1-4)GlcNAc(b1-2)Man(a1-6)]Man(b1-4)GlcNAc(b1-4)[Fuc(a1-6)]GlcNAc
Procedure, shortened: as §1

[4] = target: Gal(b1-4)GlcNAc(b1-3)Gal(b1-4)GlcNAc(b1-3)Gal(b1-4)GlcNAc(b1-3)Gal(b1-4)GlcNAc(b1-3)Gal(b1-4)GlcNAc(b1-3)Gal(b1-4)GlcNAc(b1-2)Man(a1-3)[Gal(b1-4)GlcNAc(b1-3)Gal(b1-4)GlcNAc(b1-3)Gal(b1-4)GlcNAc(b1-3)Gal(b1-4)GlcNAc(b1-3)Gal(b1-4)GlcNAc(b1-3)Gal(b1-4)GlcNAc(b1-2)Man(a1-6)]Man(b1-4)GlcNAc(b1-4)GlcNAc
Procedure, shortened: as §1

[5] = target: Gal(b1-4)GlcNAc(b1-3)Gal(b1-4)GlcNAc(b1-3)[Gal(b1-4)GlcNAc(b1-3)Gal(b1-4)GlcNAc(b1-6)]GalNAc
Procedure, shortened: as §1

[6] = target: Gal(b1-4)GlcNAc(b1-6)GalNAc
Procedure, shortened: as §1

Gal3S(b1-4)Glc6S = target: Gal3S(b1-4)Glc6S
Procedure, shortened: as §1

[7] = target: Gal3S(b1-4)[Fuc(a1-3)]Glc6S
Procedure, shortened: as §1

Gal6S(b1-4)Glc = target: Gal6S(b1-4)Glc
Procedure, shortened: as §1

[8] = target: GalNAc(b1-4)GlcNAc(b1-2)Man(a1-3)[GalNAc(b1-4)GlcNAc(b1-2)Man(a1-6)]Man(b1-4)GlcNAc(b1-4)GlcNAc
Procedure, shortened: as §1

[9] = target: GlcNAc(b1-3)Gal(b1-4)GlcNAc
Procedure, shortened: as §1

[10] = target: GlcNAc(b1-3)Gal(b1-4)GlcNAc(b1-3)Gal(b1-4)GlcNAc
Procedure, shortened: as §1

[11] = target: GlcNAc(b1-3)Gal(b1-4)GlcNAc(b1-3)Gal(b1-4)GlcNAc(b1-3)Gal(b1-4)GlcNAc(b1-3)Gal(b1-4)GlcNAc(b1-2)Man(a1-3)[GlcNAc(b1-3)Gal(b1-4)GlcNAc(b1-3)Gal(b1-4)GlcNAc(b1-3)Gal(b1-4)GlcNAc(b1-3)Gal(b1-4)GlcNAc(b1-2)Man(a1-6)]Man(b1-4)GlcNAc(b1-4)[Fuc(a1-6)]GlcNAc
Procedure, shortened: as §1

[12] = target: GlcNAc(b1-3)Gal(b1-4)GlcNAc(b1-3)Gal(b1-4)GlcNAc(b1-3)GalNAc
Procedure, shortened: as §1

[13] = target: GlcNAc(b1-4)GlcNAc(b1-4)GlcNAc(b1-4)GlcNAc(b1-4)GlcNAc
Procedure, shortened: as §1

Man(a1-6)Man = target: Man(a1-6)Man
Procedure, shortened: as §1

[14] = target: Neu5Ac(a2-3)Gal(b1-3)GlcNAc(b1-2)Man(a1-3)[Neu5Ac(a2-3)Gal(b1-3)GlcNAc(b1-2)Man(a1-6)]Man(b1-4)GlcNAc(b1-4)GlcNAc
Procedure, shortened: as §1

[15] = target: Neu5Ac(a2-3)Gal(b1-4)GlcNAc
Procedure, shortened: as §1

[16] = target: Neu5Ac(a2-3)Gal(b1-4)GlcNAc(b1-3)Gal(b1-4)[Fuc(a1-3)]GlcNAc
Procedure, shortened: as §1

[17] = target: Neu5Ac(a2-3)Gal(b1-4)GlcNAc(b1-3)GalNAc
Procedure, shortened: as §1

Neu5Ac(a2-6)Gal = target: Neu5Ac(a2-6)Gal
Procedure, shortened: as §1

[18] = target: Neu5Ac(a2-6)Gal(b1-4)GlcNAc(b1-2)Man
Procedure, shortened: as §1

[19] = target: Neu5Ac(a2-6)Gal(b1-4)GlcNAc(b1-2)[Neu5Ac(a2-6)Gal(b1-4)GlcNAc(b1-4)]Man(a1-3)[GlcNAc(b1-4)][Neu5Ac(a2-6)Gal(b1-4)GlcNAc(b1-2)[Neu5Ac(a2-6)Gal(b1-4)GlcNAc(b1-6)]Man(a1-6)]Man(b1-4)GlcNAc(b1-4)GlcNAc
Procedure, shortened: as §1

[20] = target: Neu5Ac(a2-6)GlcNAc(b1-4)GlcNAc(b1-4)GlcNAc
Procedure, shortened: as §1

[21] = target: Neu5Ac(a2-8)Neu5Ac(a2-3)Gal(b1-3)GalNAc(b1-4)[Neu5Ac(a2-3)]Gal(b1-4)Glc
Procedure, shortened: as §1

[22] = target: Neu5Ac(a2-8)Neu5Ac(a2-8)Neu5Ac(a2-3)[Gal(b1-3)GalNAc(b1-4)]Gal(b1-4)Glc
Procedure, shortened: as §1

[23] = target: Neu5Gc(a2-3)Gal(b1-3)[Fuc(a1-4)]GlcNAc
Procedure, shortened: as §1

B1: Gal 8 (Mus musculus), Q9JL15 (protein)
chain: MGGSHHHHHHGMASMLSLNNLQNIIYNPIIPYVGTITEQLKPGSLIVIRGHVPKDSERFQVDFQLGNSLKPRADVAFHFNPRFKRSSCIVCNTLTQEKWGWEEITYDMPFRKEKSFEIVFMVLKNKFQVAVNGRHVLLYAHRISPEQIDTVGIYGKVNIHSIGFRFSSASALPHTLGDLQSMETSALGLTQINRENIQKPGKLQLSLPFEARLNASMGPGRTVVIKGEVNTNARSFNVDLVAGKTRDIALHLNPRLNVKAFVRNSFLQDAWGEEERNITCFPFSSGMYFEMIIYCDVREFKVAINGVHSLEYKHRFKDLSSIDTLSVDGDIRLLDVRSW
Which results are given for B1?
glycan array binding signal (z-score) [1]: 2.76; glycan array binding signal (z-score) [2]: 3.48; glycan array binding signal (z-score) [3]: 3.61; glycan array binding signal (z-score) [4]: 3.5; glycan array binding signal (z-score) [5]: -0.063; glycan array binding signal (z-score) [6]: -0.214; glycan array binding signal (z-score) (Gal3S(b1-4)Glc6S): 0.566; glycan array binding signal (z-score) [7]: -0.498; glycan array binding signal (z-score) (Gal6S(b1-4)Glc): -0.532; glycan array binding signal (z-score) [8]: -0.195; glycan array binding signal (z-score) [9]: -0.163; glycan array binding signal (z-score) [10]: 1.11; glycan array binding signal (z-score) [11]: 3.01; glycan array binding signal (z-score) [12]: 0.651; glycan array binding signal (z-score) [13]: -0.54; glycan array binding signal (z-score) (Man(a1-6)Man): -0.51; glycan array binding signal (z-score) [14]: -0.466; glycan array binding signal (z-score) [15]: -0.517; glycan array binding signal (z-score) [16]: -0.215; glycan array binding signal (z-score) [17]: -0.525; glycan array binding signal (z-score) (Neu5Ac(a2-6)Gal): -0.511; glycan array binding signal (z-score) [18]: -0.548; glycan array binding signal (z-score) [19]: -0.602; glycan array binding signal (z-score) [20]: -0.545; glycan array binding signal (z-score) [21]: 0.316; glycan array binding signal (z-score) [22]: -0.539; glycan array binding signal (z-score) [23]: -0.514
